# The whole screen tested about 53,000 sequences, of which about 3,700 (7%) were called active. Only a selection was taken, and actives are over-represented in it overall. Unmarked numbers belong to inactive results.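 The calls were made as follows: active = gene knockdowns whose robust z-score for IL-1 alpha signal is at least 2 or at most -2, so actives lie on both sides; inactive = the rest.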
# Test: Components of the Cytosolic LPS Sensing Pathway: Gene Identification via Genome-wide siRNA Screen;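 also: robust z of the log signal after scaling to non-targeting control siRNA wells of the plate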
# Conditions: RAW264.7 macrophages, IL-1a HTRF, actives lie on both sides, screened at 100 nM (by protocol), cells primed 5 h with Pam3CSK4 first
# Outline: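 IL-1a HTRF of supernatants after 24 hour LipidA transfection of Pam3CSK4-primed (5 hours) RAW264.7 cells, 48h post-siRNA transfection (100 nM). Scores: percent of plate negative-control median, then log-based robust z-score.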
row,Sequence,z-score
1,GGACUUGCCACCCAGGAAATT against Apba3,-0.175
2,CGCAGUCCUUGACAUUAAATT against Rab3a,0.0328
3,GGUCCUACUUACUACUGCCTT against Fam83h,0.265
4,GGUGAAAAGUCCUGCCAAGTT against Nefh,0.408
5,GGAACAAAUUCUGGAGUUGTT against Zfp287,0.791
6,GCCACUACUACAUCAAUGUTT against Mall,1.24
7,GGUCAGAAUCUUUGUUCCUTT against Ndufs4,-0.912
8,GGAACAGUCGUGGUAAAGUTT against Gnl2,-0.767
9,CCAGACAUUUGAUAGCCAUTT against Fam241a,-1.42
10,GCCUUAACUAUGUUGUCUATT against Mgst1,0.893
11,GGAGGAACAUAUGCUCAGATT against Lce1e,-2.99 (active)
12,GAGGGCUCUACAGUUUUUATT against Atp5g3,0.952
13,CCGUCAGUGAAUUCUUGAATT against Birc5,0.342
14,GGAAUAAUAGAGGAAUGAGTT against Bclaf1,-1.61
15,GGACCUUUCUCAACUACUATT against Edem2,-0.706
16,GGUCCAUACUCCUAAAGAATT against Mpzl1,-0.727
17,GAUGUACGAGAGCUUAGCATT against Uqcc2,-1.14
18,GGAGAUGAUACAUAAUCUATT against Psmd12,-0.0292
19,GGCGAAAAGCCGUUCCAUUTT against E430018J23Rik,0.664
20,GCCAUGAGACACCUUCUCUTT against Olfr843,-1.96
21,GGAUCCAGACACCUCAAGATT against Vxn,0.702
22,GGACAAGUACGGAAAGCCCTT against Hdgfl2,0.196

row,Sequence,z-score
1,CGUGUGGUGUUGGUAUCAGTT against Spaca1,0.853
2,CCCAGUGGUUUUAAAGCAUTT against Commd3,-1.64
3,GGUUUUCCCUCCAGAUGAGTT against Mtch1,-0.336
4,CCGUUUACUUCGUCCAAGUTT against Crlf1,-0.134
5,GGCCUACCUGGUUGAGAAATT against Spam1,1.44
6,CCUUAUUACACACACCCUGTT against Gja3,0.398
7,CCAAUGUGCUCAUGCUCUATT against Nodal,1.06
8,GGAUAAACCCUACGUUCUATT against Slc44a4,0.658
9,GGUGUGGGUGACAAGGUUATT against Tymp,0.153
10,GGAAGAGGCCAGCUAUAACTT against Dcaf1,-2.51 (active)
11,GGGUUUGUUAAGUCCUGUGTT against Gsdmc,-2.09 (active)
12,CCUUGUAGCUCUGAGGAUATT against Teddm3,-0.529
13,GGCUACCAUGGACACAUCATT against Magea7-ps,-2.31 (active)
14,GGAAAGAGCUUUUUAUUGUTT against Zfp235,0.145
15,CCAAUUUACGACAAAUCGUTT against Entpd4,-0.56
16,GGCCGAUUCCAUUGUACAGTT against Fam177a,3.54 (active)
17,GGAUAAUUUUGGAAGCAGATT against Rheb,-0.299
18,GGACGAGAUGAACAGCCUCTT against Chkb,0.0671
19,GGAUCAUUUGUUAAUGUACTT against Ddx3y,0.0896
20,GGUUUAUUGUAAUGGCUAATT against Olfr1271,0.452
21,GGAAAUAAAACAGAUUUGGTT against Atpaf1,0.576
22,GGAUGAUGAGAGAAACAAATT against Jak1,3.78 (active)

row,Sequence,z-score
1,GCAGACAGAUCGCUUCAACTT against Dok4,-0.882
2,GGUGCAGAAUGCAAUGGAUTT against Ing3,2.51 (active)
3,GGAGAUGUAACCAUAGGCCTT against Dctn6,2.07 (active)
4,GGAUACAGUUUCUGAAAUCTT against Mlxipl,2.6 (active)
5,GGCUGUGGUAGAAAAGCUGTT against Hspg2,-1.65
6,CGUGGAAAUGUCUUAAAUCTT against Folh1,0.412
7,GGCAGAAAUUUGGAUACCATT against Plekha4,2.1 (active)
8,GGUACUUUCCUUUCGAUGCTT against Skint10,-0.524
9,GGUUAAGGAUGCUCAAGUATT against Krt20,-0.187
10,GGGACAAGAUCUGAACUUCTT against Rgl3,-0.36
11,GAUAUUCCUGCUCACAGUGTT against Olfr1265,-1.04
12,GGAUUGGUUCAUGACCUGATT against Trim52,-0.814
13,CCCGAUUACUGGAGUUAAATT against Kbtbd7,2.32 (active)
14,GCGUGAGGAUGUAGACUACTT against Mmp12,0.699
15,GGAAAAGGGUCGUGCCUGUTT against Gm9991,-0.07
16,GGGUCUUUAAACUGAAAGATT against Sh3pxd2a,0.0777
17,GCCAAUACACGUCUACUGATT against Gm1553,-0.0632
18,GGAUUAUAUGCCAAGUGAUTT against Phyh,0.179
19,CCAUUUAUGGAAUACACCUTT against Tmem150b,0.0118
20,GGGAAGCAACAUGAUUAAATT against Kat7,0.669
21,CCUCAAUUAUACCAAGAUUTT against Mapre3,-1.28
22,GCCGGAUUGAGAUCUCUAUTT against 1500015L24Rik,0.734

row,Sequence,z-score
1,GGAACAGCAGUUUUUGUUUTT against Rnf44,0.097
2,GGUUCUGGCUGGAAUCUACTT against Gnl1,-0.987
3,GACCUUGGUUAUUCUACAGTT against Olfr1087,-1.14
4,GCCUAAACUACCCUUAUAGTT against Ocln,3.4 (active)
5,GGCACUGAGGUUGUUCAGGTT against Eif3h,0.806
6,GCCUGAGAUCGUGAACACUTT against Ccdc159,-0.0179
7,GGGUCCUAAGACUAUUGAUTT against Eif4g1,0.274
8,GGAGAACAAGAUCCUGGAGTT against Ccdc39,1.73
9,GACAGUGAAGGCUUGCCAUTT against 1700019M22Rik,-0.45
10,GGGCUUUGUGCCCAACAUGTT against Rtcb,0.278
11,GCCUAUCAGUAUCAUAGUUTT against Dnajc10,0.905
12,GGUGGGAUGAUCAUAAGUUTT against Ppnr,-0.0428
13,GGAGCCUAUCGCUUUACUCTT against Vps16,1.18
14,GGCUGUCGUCAUUGAAGGATT against Ankrd27,-0.771
15,GCUGUUAAGUAAUGACAGATT against Chst7,1.54
16,GGAACGUGGAUCUUUUUAUTT against Wiz,2.42 (active)
17,GGAUGAGCAUAAAAGUCCUTT against Atf7ip,-0.536
18,CCAUGGACCAAAUGAAGUUTT against Cd44,2.59 (active)
19,GAAGAUUAUCCAUUGCCCGTT against Lce1h,0.689
20,GGUCGAUUGAUAUACAAAATT against Gdf6,0.834
21,GCGAUCAAAAUUGUGUCACTT against Minar2,-0.776
22,GGUGUUGAGUUCAAGUCUATT against Dennd11,-0.468

row,Sequence,z-score
1,GCCCAACGUGGUGUACAUUTT against Gask1b,4.04 (active)
2,GCACUCAGAACAACUAAAATT against Dglucy,0.641
3,GCGCGUCAUAAAAAGCAUATT against Lhx6,1.17
4,GGCUGGUAAUUCACUUAAUTT against Kcnk2,-2.54 (active)
5,GGCAAUGUGCCCAAUAUCATT against Rfc2,-1.61
6,GGAUAUCGUCUGCUACCUGTT against Dgkb,0.945
7,GGAGCUAAGUGAUUUUAGATT against Mtf1,0.403
8,GGAACUGGCCAAUUACUACTT against Rdm1,-1.29
9,GCUUUACCUGCUCAGAAGCTT against Olfr520,-2.26 (active)
10,GCCAGUCCUUCAAGUGUAUTT against Jak2,4.16 (active)
11,GGUUGUACCUACAACAGAUTT against Tiprl,-0.773
12,GCUAAAAACAACUAGGAAATT against Wdr60,0.391
13,GCGGCUUAUGUCUCAAAUUTT against Gcdh,2.34 (active)
14,GGGAUCUUACAUGCCACCATT against Olfr1231,-0.000779
15,CCUGUGGAUUACGGCCUCATT against Ube3b,-0.282
16,CCGAGAACCUUAAACUCCCTT against Sowahc,0.161
17,CGGAUUCAUCAGUUUGGUATT against Cdc7,0.274
18,CGGUGAUAACAGACAUUAATT against Aldh8a1,-0.561
19,CCAACAAUGUUUAAAGGAUTT against Olfr476,-0.32

# — PubChem BioAssay AID1508600 (Functional Genomics Laboratory (NCATS/FGL), 2020)
